For 17 molecules, outcome, Potency and activity, negative = inhibition results are on record in PubChem BioAssay (NCATS).

Records with an inconclusive call do not appear. A call without a number means that no potency is given here. Values without a mark were called inactive. Activity calls are given as the source filed them. Calls come from the whole dose curve; as a rule, active = well fitted curve in the direction sought with a large enough effect; inconclusive = small, poorly fitted or top-dose-only effect, or another doubt; inactive = no such curve, though single readings can be large; an effect the other way counts as inactive or inconclusive. Bridge positions count the residues as written; N and C are the ends. Square brackets hold non-standard residues; d marks the D form. Peptide text beside a SMILES is read from it. * marks the point of attachment. ξ: configuration not given here. ξDab(CH2SO3H) = NC(CCNCS(=O)(=O)O)C(=O)O; Heptanoyl(6-Me) = CC(C)CCCCC(=O)*; Dab = NCC[CH](N)C(=O)O

Experiment [1] addresses ATP-dependent 6-phosphofructokinase (Trypanosoma brucei brucei) (UniProt O15648). Briefly: qHTS Assay to Find Inhibitors of T. brucei phosphofructokinase: hit validation (AID 492961).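 Note: luminescence reports ADP formed as PFK phosphorylates fructose-6-phosphate with ATP.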 Put shortly: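 Percent activity derived from corrected luminescence, normalized between 0x and 1x enzyme controls, then fitted to concentration-response curves. Conditions: 1.25 nM PFK, 0.1 mM ATP, 0.5 mM F6P, 45 min RT.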
Background: In qHTS, concentration-response curves come from the screen itself.

For experiment [2], the target named is Ubiquitin carboxyl-terminal hydrolase 1 (Homo sapiens) (UniProt O94782). The experiment in a line: Inhibitors of USP1/UAF1: Pilot qHTS (AID 504865).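 Note: rhodamine fluorescence freed from ubiquitin-rhodamine substrate followed over time; top concentration of the series differs between compounds; nearly all actives have a fitted effect of over 35% in size.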 The method, boiled down:
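Deubiquitinase activity followed as kinetic rhodamine fluorescence release from 150 nM Ub-Rho. 1 nM USP1/UAF1 with compound, after 15 min room-temperature preincubation, in HEPES pH 7.8 buffer containing TCEP, EDTA, BSA and Tween-20.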

Experiment [3] can be described thus: qHTS profiling for inhibitors of Plasmodium falciparum proliferation (AID 504749). Note: nearly all actives have a fitted effect of over 60% in size. The following applies: P. falciparum in erythrocytes, SYBR Green DNA, 72 h, at 28.7 µM (top of the series). The method, boiled down: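 Quantitative HTS: compounds pinned into medium, infected erythrocytes added (0.3% parasitemia, 2.5% hematocrit), 72 h culture at 37 C under 5% CO2. Saponin/Triton lysis with SYBR Green I, overnight RT, then fluorescence read.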

Sequence of Ubiquitin carboxyl-terminal hydrolase 1 (Homo sapiens) (O94782 whole entry, looked up): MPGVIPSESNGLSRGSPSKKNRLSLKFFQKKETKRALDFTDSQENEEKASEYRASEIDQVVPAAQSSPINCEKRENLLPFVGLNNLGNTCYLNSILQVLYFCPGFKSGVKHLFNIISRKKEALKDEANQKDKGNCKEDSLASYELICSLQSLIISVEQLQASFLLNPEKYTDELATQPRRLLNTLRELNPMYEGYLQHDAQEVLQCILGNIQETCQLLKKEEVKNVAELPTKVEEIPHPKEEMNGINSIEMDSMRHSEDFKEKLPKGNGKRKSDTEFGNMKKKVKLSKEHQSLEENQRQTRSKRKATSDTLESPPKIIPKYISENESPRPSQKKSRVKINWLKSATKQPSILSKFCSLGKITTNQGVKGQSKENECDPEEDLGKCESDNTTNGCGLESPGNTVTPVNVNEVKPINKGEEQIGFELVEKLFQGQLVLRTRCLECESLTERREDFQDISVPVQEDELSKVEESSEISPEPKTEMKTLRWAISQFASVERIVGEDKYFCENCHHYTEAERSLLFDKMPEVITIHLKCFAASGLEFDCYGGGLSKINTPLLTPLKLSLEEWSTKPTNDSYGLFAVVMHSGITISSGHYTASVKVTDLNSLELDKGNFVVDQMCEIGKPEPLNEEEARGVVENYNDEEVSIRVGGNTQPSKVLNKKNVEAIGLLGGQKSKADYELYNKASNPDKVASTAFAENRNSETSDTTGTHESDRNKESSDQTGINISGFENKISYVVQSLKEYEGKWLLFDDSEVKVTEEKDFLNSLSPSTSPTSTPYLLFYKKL
Sequence of ATP-dependent 6-phosphofructokinase (Trypanosoma brucei brucei) (O15648 whole entry, looked up): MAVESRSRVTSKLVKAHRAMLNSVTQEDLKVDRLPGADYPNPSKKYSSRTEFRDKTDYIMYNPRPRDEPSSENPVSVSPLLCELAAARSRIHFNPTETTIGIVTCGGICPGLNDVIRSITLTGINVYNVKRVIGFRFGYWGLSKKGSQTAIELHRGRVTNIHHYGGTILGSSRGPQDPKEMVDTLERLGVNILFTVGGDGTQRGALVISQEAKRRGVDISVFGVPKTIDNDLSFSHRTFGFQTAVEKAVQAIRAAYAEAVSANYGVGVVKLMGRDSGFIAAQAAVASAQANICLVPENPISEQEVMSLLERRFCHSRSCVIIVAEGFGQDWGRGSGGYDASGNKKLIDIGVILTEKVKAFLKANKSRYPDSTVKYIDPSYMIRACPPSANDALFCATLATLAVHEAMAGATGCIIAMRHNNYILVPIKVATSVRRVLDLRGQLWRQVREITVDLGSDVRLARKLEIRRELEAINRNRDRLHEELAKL

As to `[S]=[Sb][S][Sb]=[S]`, the molecule was classed as inactive in experiment [1]. In addition, the Potency result in experiment [2] is “inactive”. Besides, the activity, negative = inhibition in experiment [3] (parasite line A) was 8.49%; in experiment [3] (parasite line B), 1.29%.
Regarding `CN1C2CCC1C(C(=O)O)C(OC(=O)c1ccccc1)C2` (stereo not given), in experiment [1], the outcome was inactive. In addition, the Potency entry in experiment [2] was “inactive”. Besides, the figures for the activity, negative = inhibition in experiment [3] (parasite line A) and in experiment [3] (parasite line B) were 9.89% and 6.56%, respectively.
As for `CCOC(=O)/C=C(C)/C=C/CC(C)CCCC(C)C` (stereo not given), the result in experiment [1] was inactive. In experiment [2], the Potency result is “inactive”. Besides, the activity, negative = inhibition in experiment [3] (parasite line A) was -0.0375%; in experiment [3] (parasite line B), 8.06%.
Consider `Cc1cc(C)cc(C(=O)OC2CC3CCC(C2)N3C)c1` (stereo not given), for which the molecule was classed as inactive in experiment [1]. Also, the Potency entry in experiment [2] is “inactive”. For the same molecule, the activity, negative = inhibition in experiment [3] (parasite line A) was -5.04%; in experiment [3] (parasite line B) it was 8.93%.
With `CCNC(=O)[C@@H]1CCCN1C(=O)[C@H](CCCN=C(N)N)NC(=O)[C@H](CC(C)C)NC(=O)[C@@H](Cc1c[nH]c2ccccc12)NC(=O)[C@H](Cc1ccc(O)cc1)NC(=O)[C@H](CO)NC(=O)[C@H](Cc1c[nH]c2ccccc12)NC(=O)[C@H](Cc1cnc[nH]1)NC(=O)[C@@H]1CCC(=O)N1`, the molecule was classed as inactive in experiment [1].
As to `C=C1Nc2ccccc2C(=O)N1c1ccccc1C`, the molecule was called inactive in experiment [1]. The Potency result in experiment [2] is “inactive”. The results for the activity, negative = inhibition in experiment [3] (parasite line A) and in experiment [3] (parasite line B) were -20.1% and -23.4%, respectively.
For the molecule `C=CC[N+]1(C)CCC23c4c5ccc(O)c4O[C@H]2C(=O)CC[C@@]3(O)C1C5` (stereo not given in full), the result in experiment [1] was inactive. The Potency result in experiment [2] was “inactive”. Also, the activity, negative = inhibition is 14% in experiment [3] (parasite line A) and 14.5% in experiment [3] (parasite line B).
On to `CCC1NC(=O)C(NC(=O)c2ncccc2O)C(C)OC(=O)C(c2ccccc2)NC(=O)C2CC(=O)CCN2C(=O)C(Cc2ccccc2)N(C)C(=O)C2CCCN2C1=O` (stereo not given), for which, in experiment [1], the molecule was called inactive.
As to `CCCN1CCCC2Cc3nc(N)ncc3CC21` (stereo not given), in experiment [1], the call was inactive. In experiment [2], the Potency entry is “inactive”. The activity, negative = inhibition in experiment [3] (parasite line A) was 2.28%; in experiment [3] (parasite line B), 5.03%.
With `C[C@H](N)Cc1ccccc1`, the outcome in experiment [1] was inactive. In experiment [2], the Potency result was “inactive”. Further, the activity, negative = inhibition in experiment [3] (parasite line A) is -1.91%; in experiment [3] (parasite line B) it was -0.429%.
On to `CCC(C)C1NC(=O)C(CCNCS(=O)(=O)O)NC(=O)C(NC(=O)C(CCNCS(=O)(=O)O)NC(=O)C(NC(=O)C(CCNCS(=O)(=O)O)NC(=O)CCCCC(C)C)C(C)O)CCNC(=O)C(C(C)O)NC(=O)C(CCNCS(=O)(=O)O)NC(=O)C(CCNCS(=O)(=O)O)NC(=O)C(C(C)CC)NC1=O` (stereo not given) ({Heptanoyl(6-Me)}-[ξDab(CH2SO3H)]T[ξDab(CH2SO3H)][Dab][ξDab(CH2SO3H)]II[ξDab(CH2SO3H)][ξDab(CH2SO3H)]T; lactam 4-C; configuration not given here), for which, in experiment [1], the outcome was inactive.
Regarding `CCC(C)C1NC(=O)C(Cc2ccc(O)cc2)NC(=O)C(N)CSSCC(C(=O)N2CCCC2C(=O)NC(CC(C)C)C(=O)NCC(N)=O)NC(=O)C(CC(N)=O)NC(=O)C(CCC(N)=O)NC1=O` (stereo not given), the outcome in experiment [1] was inactive.
As to `Nc1nc(O)c(-c2ccccc2)o1`, the molecule was classed as inactive in experiment [1]. Further, in experiment [2], the Potency entry is “inactive”. The activity, negative = inhibition in experiment [3] (parasite line A) was 12.1%; in experiment [3] (parasite line B), 6.38%.
As for `CC(C)C(NC(=O)C(CC(=O)O)NC(=O)C(CCCCN)NC(=O)C(N)CCCN=C(N)N)C(=O)NC(Cc1ccc(O)cc1)C(=O)O` (stereo not given) (H-RKDVY-OH; configuration not given here), the result in experiment [1] was inactive.
As for `OC[C@@H](O)[C@H]1O[C@@H]2OC(C(Cl)(Cl)Cl)O[C@H]2[C@H]1O` (stereo not given in full), the call in experiment [1] was inactive. Besides, the Potency result in experiment [2] is “inactive”. The activity, negative = inhibition is 8.29% in experiment [3] (parasite line A) and 19.1% in experiment [3] (parasite line B).
With `CC(C)C[C@H](NC(=O)[C@@H](Cc1c[nH]c2ccccc12)NC(=O)[C@@H](Cc1ccc(O)cc1)NC(=O)[C@@H](CO)NC(=O)[C@@H](Cc1c[nH]c2ccccc12)NC(=O)C(Cc1cnc[nH]1)NC(=O)C1CCC(=O)N1)C(=O)N[C@@H](CCCN=C(N)N)C(=O)N1CCC[C@@H]1C(=O)NCC(N)=O` (stereo not given in full), the molecule was called inactive in experiment [1].
Consider `CC1OC(O[C@H]2C[C@@H](O)[C@]3(CO)[C@@H]4C(CC[C@]3(O)C2)[C@@]2(O)CC[C@H](C3=CC(=O)OC3)[C@@]2(C)C[C@H]4O)C(O)C(O)C1O` (stereo not given in full), for which the call in experiment [1] was inactive. Moreover, in experiment [2], the Potency result is “inactive”. For the same molecule, the activity, negative = inhibition in experiment [3] (parasite line A) is -8.52%; in experiment [3] (parasite line B), -0.0666%.
